# Assay outcomes as filed in PubChem BioAssay.
# HPGD inh: HPGD (human) dehydrogenase inhibition. 150,000 compounds, 4.3% hits. AID 894. purified HPGD, NADH fluorescence kinetic, PGE2 substrate. Potency, µM, without a hit: at the top dose activity change, negative = inhibition, most hits filed as inhibitors; active = well fitted inhibition curve with a large enough effect, not every such curve was filed as active; inconclusive = small, poorly fitted or top-dose-only effect, or another doubt; inactive = no such curve, though single readings can be large or run the other way; also: potency is read from the fitted curve at half-maximal effect; % is scaled to controls: 0 for no effect and ±100 for the full control effect
#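 NADH formation kinetics: reaction with 30 uM PGE2 and 1 mM NAD+ (final), 20 nM enzyme, Tris-HCl pH 8 with Tween 20, after 15 min compound preincubation at room temperature. Fluorescence change, last versus first of five reads.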
# HTT ATP protect: Huntington cell model cytoprotection by ATP luminescence | PC12 HTT-Q103 induced, cytoprotection, ATP luminescence, 40 h | Potency, µM (doses to about 56.4 µM), for inactives: cytoprotection (ATP increase), hits mostly activators | 230,000 compounds, 0.14% hits | AID 1471; also: potency is read from the fitted curve at half-maximal effect; % of control where 0% means no effect; nearly all actives have a fitted effect of over 45% in size
#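 Rat PC12, Q103 Htt exon1-GFP fusion, ecdysone promoter; tebufenozide inducer 100 nM final; compound titration; qHTS, 1500 cells/well; ATPlite luminescent read.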
# ALDH1A1 inh: inhibitors of human aldehyde dehydrogenase 1A1; Purified ALDH1A1, NADH fluorescence, propionaldehyde substrate; Potency, µM (top dose mostly 75.3 µM), for inactives: top-dose activity, negative = inhibition, hits mostly inhibitors; 220,000 compounds, 7.3% hits; AID 1030; active = well fitted inhibition curve with a large enough effect, not every such curve was filed as active; inconclusive = small, poorly fitted or top-dose-only effect, or another doubt; inactive = no such curve, though single readings can be large or run the other way;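 also: potency is read from the fitted curve at half-maximal effect; plate controls were no enzyme wells and a reference inhibitor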
# HTT aggregate: inhibitors of mutant huntingtin aggregate formation in PC12 cells; 220,000 compounds, 1.1% hits; Potency, µM (highest dose often 46.1 µM), without a hit: at the top dose activity change, negative = inhibition, actives largely listed as inhibitors; PC12 HttQ103-GFP aggregates, Acumen cytometry, 40 h; AID 1688; also: potency is read from the fitted curve at half-maximal effect; % is scaled to controls: 0 for no effect and ±100 for the full control effect; nearly all actives have a fitted effect of over 60% in size
#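 PC12 cells stably carrying ecdysone-inducible HTT exon 1 Q103–GFP were induced with tebufenozide (100 nM final) and treated with library compounds in titration. GFP aggregates in lysates were counted by laser scanning cytometry.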
# PNC inhibitor: inhibitors of perinucleolar compartment assembly. PC3M PTB-GFP, PNC prevalence imaging, 16 h; hits give low values. activity change (PNC), negative = inhibition, % at 10 µM. 140,000 compounds, 3.1% hits;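 active = readout at or below -70, meaning at least 70% loss of cells showing the perinucleolar compartment, a nuclear body marking cancer cells; inconclusive = readout between -30 and a set limit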;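 also: plate controls were DMSO wells for no effect and camptothecin positive control wells for full effect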
#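 PC3M cells stably expressing PTB-GFP, 750–1000 cells/well, treated 16 h at 37 °C with compound (23 nl of library stock), in duplicate. After paraformaldehyde fixation and Hoechst stain, imaged at 20x; PNC prevalence scored by image analysis.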
# CBFb-RUNX1 inh: blocks binding between human CBF-beta and RUNX1; 230,000 tested, under 10 active; AlphaScreen CBFb-His/RUNX1-biotin binding, biochemical; Potency, µM (highest dose often 59.8 µM), for inactives: at the top dose activity, negative = inhibition, actives largely listed as inhibitors; AID 1477; Q01196+Q13951; also: % of control where 0% means no effect
# Target sequence (Q01196 whole entry, looked up): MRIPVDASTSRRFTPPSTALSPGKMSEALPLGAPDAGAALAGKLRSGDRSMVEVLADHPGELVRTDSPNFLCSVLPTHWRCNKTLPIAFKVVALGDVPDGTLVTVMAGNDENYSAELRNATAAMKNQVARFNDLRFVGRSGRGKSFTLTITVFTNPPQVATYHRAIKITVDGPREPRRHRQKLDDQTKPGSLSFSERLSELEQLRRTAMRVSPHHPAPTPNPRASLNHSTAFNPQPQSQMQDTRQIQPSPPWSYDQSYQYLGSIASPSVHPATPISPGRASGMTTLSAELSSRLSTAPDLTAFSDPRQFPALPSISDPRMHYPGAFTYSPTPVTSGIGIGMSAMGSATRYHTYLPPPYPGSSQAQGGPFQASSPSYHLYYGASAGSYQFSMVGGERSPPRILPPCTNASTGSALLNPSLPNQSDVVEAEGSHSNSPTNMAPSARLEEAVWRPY
# Target sequence (Q13951 whole entry, looked up): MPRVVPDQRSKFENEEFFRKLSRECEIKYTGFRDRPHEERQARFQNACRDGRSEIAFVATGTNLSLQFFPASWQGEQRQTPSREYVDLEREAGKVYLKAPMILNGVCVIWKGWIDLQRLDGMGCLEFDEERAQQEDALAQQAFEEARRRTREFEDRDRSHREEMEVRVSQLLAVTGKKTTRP
#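 AlphaScreen proximity signal reports loss of binding between His-tagged CBF-beta and biotin-labelled RUNX1, each at 30 nM. Proteins are pre-associated for 20 minutes, compounds added for 15 minutes, then beads for 90 minutes, all at ambient temperature.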
# * hit, by the source's call; u = inconclusive; x = no result given; [ ] = dose if it differs, or a comment. Compounds with a hit are over-represented: about 11% of the library has one in this group of screens. Unless noted, calls follow the shape of the dose curve; as a rule, active = well fitted curve in the direction sought with a large enough effect; inconclusive = small, poorly fitted or top-dose-only effect, or another doubt; inactive = no such curve, though single readings can be large; an effect the other way counts as inactive or inconclusive.
SMILES,HPGD inh,HTT ATP protect,ALDH1A1 inh,HTT aggregate,PNC inhibitor,CBFb-RUNX1 inh
NS(=O)(=O)c1cc2c(cc1Cl)=NC(CCC(=O)O)=NS=2(=O)O,-5%,-11%[10 µM],-4%[13.5 µM],x,x,x
O=C(c1ccccc1)N1CCCCCC1,4.5µM*,x,7%,25%,23,-1%
O=C(CSc1cnc2ccccc2n1)c1ccc(F)cc1,-28%,24%[0.074 µM],25µM*,-20%,57,-18%
CN1/C(=C\C(=O)c2ccccc2Cl)c2ccccc2CC1(C)C,18µM*,-1%[10 µM],2%,8%,u,-5%
CNC(=O)[C@H](C)[C@@H]1C[C@@]1(C)[C@@H](NC(=O)OCc1ccccc1)c1ccccc1,3%,-7%,-9%,16%,19,7%
CCN1CCN(C(=S)c2ccc(Cl)cc2)CC1,10µM*,-28%,u,13%,19,0%
N/C(=N\N=C\c1ccc(Cl)cc1)N/N=C/c1ccc(Cl)cc1,x,-71%,x,-16%,x,x
CCOC(=O)C(C#N)=C(c1ccccc1)c1ccccc1,x,9%,x,6%,x,x
Cc1ccc(S(=O)(=O)c2c(C)nn(C(C)(C)C)c2OC(=O)C(C)C)cc1,x,-26%,-10%,-27%,x,5%
CCOC(=O)C1CCCN(C(=O)c2ccc([N+](=O)[O-])cc2)C1 (centres undefined),-28%,21%[10 µM],u,3%,39,5%
N#Cc1c(NC(=S)NC(=O)C2CCCC2)sc2c1CCCCC2,x,26%[10 µM],10µM*,47%,u,0%
Cc1ccc(Cl)cc1N1CCN(C(=O)Cc2ccc(-n3c(=O)[nH]c4ccsc4c3=O)cc2)CC1,-8%,23%[10 µM],18%,-20%,-18,u
OCCCNC(=S)Nc1ccc(Nc2ccccc2)cc1,x,-5%,-1%,28%,x,-4%
Cc1cc2oc(=O)cc(CN3CCc4ccccc43)c2cc1Cl,-20%,-68%,-5%,18%,-14,u
Cc1ccc(S(=O)(=O)/C(=C/Cl)NC(=O)c2ccccc2)cc1,-3%,-16%[10 µM],7.9µM*,-14%[9.22 µM],10,10%
CCCCOc1ccc2c(c1)C(=O)c1cc(O)ccc1-2,x,-14%[10 µM],40µM*,21%[9.22 µM],x,u
COC(=O)C1=C(C)N(Cc2ccco2)C(=O)N[C@@H]1c1ccco1,-8%,15%[10 µM],12%[13.5 µM],x,x,9%[13.1 µM]
CCOC(=O)CNC(=O)O[C@@H]1C(=O)c2cc(OC)ccc2O[C@H]1c1ccc(OC)c(Br)c1,-7%,7%,2%,x,x,-10%
O=C(O)CN(c1ccccc1)S(=O)(=O)c1cc(C(F)(F)F)cc(C(F)(F)F)c1,x,-7%,9%,7%,x,3%
O=C(NNC1CC(=O)N(c2ccccc2)C1=O)c1ccccc1Cl (centres undefined),x,15%[10 µM],8%,6%[9.22 µM],x,-2%
O=C(c1ccc(COc2c(F)c(F)c(F)c(F)c2F)o1)N1CCOCC1,-6%,19%,-8%,4%,u,9%
CC1Cc2nc(SCC(=O)N3CCN(c4ccccc4)CC3)n(CCc3ccccc3)c(=O)c2S1 (centres undefined),-11%,-1%[10 µM],-8%,4%,u,-11%
O=C(NC(=S)Nc1ccccc1N1CCCC1)c1cccc(F)c1,x,-24%,8.9µM*,14%[9.22 µM],x,u
Nc1nc(-c2ccccc2)c(N=Nc2cccnc2)s1,x,-48%,20µM*,-2%,x,u
COc1ccc(C)cc1-n1nnnc1SCC(=O)N1CCC(C(=O)Nc2nccs2)CC1,-15%,15%,7.9µM*,-10%,u,-4%
SMILES,HPGD inh,HTT ATP protect,ALDH1A1 inh,HTT aggregate,PNC inhibitor,CBFb-RUNX1 inh
CN1CCN(S(=O)(=O)c2ccc(NC(=S)NC(=O)c3ccccc3)cc2)CC1,u,-7%,25µM*,-19%,16,0%
S=c1[nH]c(-c2ccc(Cl)cc2)cs1,x,19%,3.2µM*,-10%,x,-5%
O=c1oc2ccccc2c2c1nc(C(F)(F)F)n2-c1ccccc1,-7%,-3%,6%,26%,u,-12%
O=C1c2ccccc2C(=O)N1OCc1ccc(Cl)cc1,-9%,3%,4%,16%,12,3%
OC[C@@H]1O[C@@H](n2cnc3c(Nc4ccccc4)ncnc32)[C@@H](O)[C@H]1O,x,-28%[1.9 µM],x,x,x,x
Cn1c(-c2ccccc2)c(O)c(=O)c2ccccc21,x,6%[10 µM],-6%[13.5 µM],x,x,4%[13.1 µM]
CS(=O)(=O)N1CCC[C@@]2(CCN(c3ccccc3)C2)C1,0%,-76%,u,x,x,x
S=c1[nH]nc(-c2cccnc2)n1/N=C/C=C/c1ccccc1,13µM*,3%[10 µM],-16%,-3%,u,28%
N#Cc1c(NC(=O)C2CCCO2)sc2c1CCCCCC2 (centres undefined),u,x,14µM*,-2%,-26,7%
Cc1cc(C)c(NS(=O)(=O)c2ccc(NC(=O)CCC(=O)O)cc2)c(C)c1,x,-13%,7%,1%,x,6%
O=C(NNC(=O)[C@H]1CC=CC[C@H]1C(=O)O)c1ccc(Cl)cc1Cl,x,-13%,8%,4%,x,1%
Brc1ccc(-c2csc(NNC3=NCCCCC3)n2)cc1,x,-45%,11µM*,-31%,-22,-17%
CCn1c(SCC(=O)Nc2ccc3c(c2)OCO3)nc2c1c(=O)n(C)c(=O)n2C,-3%,7%,17%,-11%,u,1%
Clc1nc(NCCc2ccccc2)c2ncn(-c3ccccc3)c2n1,x,-8%[10 µM],x,x,x,x
CCOC(=O)N=Nc1c2ccccc2c2nc3no[nH]c3nc12,x,-183%,-13%,1.3µM*,x,-18%
COCCn1nnnc1CN1CCC(Cc2ccccc2)CC1,-9%,4%[10 µM],-13%,-12%,-100*,-2%
CN1C(=O)CC(N2CCN(C(=O)CN3CCCC3)CC2)C1=O (centres undefined),0%,16%,3%,-4%,-5,10%
Cc1ccc(C(=O)C[n+]2cc(-c3ccc(C)cc3)n3c2CCCCC3)cc1,-11%,-76%,5%,0.89µM*,u,-1%
